This note sets out measurements from PubChem BioAssay (EPA / NIEHS).

Calls of active or inactive are those of the source. The calls were made as follows: active = hit-call score of the fitted dose curve at least 0.9, where 1 is the maximum; inactive = score below 0.9.

Assay [1] in a line: CEETOX_H295R_PROG: CeeTox H295R High-throughput Steroidogenesis Assay for Progesterone (PROG) (AID 2283442).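 As to AC50: human H295R adrenal cells primed with 10 µM forskolin before dosing.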 As to conditions: actives raise or lower the signal. The essentials:
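H295R adrenal cells prestimulated 48 h with 10 uM forskolin, then exposed 48 h to test chemical in 0.1% DMSO. Progesterone in medium quantified by HPLC-MS/MS after MTBE extraction; viability checked by MTT in same wells.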

Assay [2] in a line: CEETOX_H295R_TESTO: CeeTox H295R High-throughput Steroidogenesis Assay for Testosterone (TESTO) (AID 2283457). As to conditions: actives raise or lower the signal. The essentials: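 H295R adrenal cells, passage ≤10, exposed to chemicals for 48 h. Testosterone in medium measured by MTBE extraction and HPLC-MS/MS against a 7-point standard curve. Bidirectional fit versus DMSO; MTT viability checked in the same wells.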

Read-out in assay [3]: Tumor necrosis factor receptor superfamily member 6 (Homo sapiens) (UniProt P25445)
As to the kind of experiment: LTEA_HepaRG_FAS: Life Technologies and Expression Analysis (LTEA) Assay for Fas cell surface death receptor (FAS) using HepaRG (AID 2283447). As to conditions: mRNA level, 48 h; actives raise or lower the signal. The essentials:
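Differentiated human HepaRG cells, pre-cultured 48 h, were exposed in duplicate for 48 h to 8-point half-log concentrations (top 100 uM, 0.5% DMSO) in serum-free induction medium; FAS mRNA measured by qRT-PCR, normalized to ACTB/GAPDH/POLR2A, bidirectional fit versus DMSO.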

Read-out in assay [4]: Cyclin Dependent Kinase Inhibitor 1A (CDKN1A), CDKN1A (gene 1026)
Kind of assay: LTEA_HepaRG_CDKN1A: Life Technologies and Expression Analysis (LTEA) Assay for Cyclin Dependent Kinase Inhibitor 1A (CDKN1A) using HepaRG (AID 2283450). As to conditions: mRNA level, 48 h; actives raise or lower the signal. The essentials:
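Differentiated HepaRG cells in serum-free induction medium, exposed 48 h in duplicate to eight half-log concentrations up to 100 uM in 0.5% DMSO. mRNA measured by TaqMan qRT-PCR, normalized to ACTB, GAPDH, POLR2A; bidirectional fit versus DMSO.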

Read-out in assay [5]: Cyclin D1 (CCND1), CCND1 (gene 595)
As to the kind of experiment: LTEA_HepaRG_CCND1: Life Technologies and Expression Analysis (LTEA) Assay for Cyclin D1 (CCND1) using HepaRG (AID 2283451). As to conditions: mRNA level, 48 h; actives raise or lower the signal. The essentials:
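Differentiated HepaRG cells exposed 48 h in serum-free induction medium to eight half-log concentrations from 100 uM top, 0.5% DMSO, duplicates. CCND1 mRNA measured by Fluidigm TaqMan qRT-PCR, normalised to ACTB, GAPDH, POLR2A; bidirectional fit.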

Read-out in assay [6]: catalase (CAT), CAT (gene 847)
As to the kind of experiment: LTEA_HepaRG_CAT: Life Technologies and Expression Analysis (LTEA) Assay for catalase (CAT) using HepaRG (AID 2283452). As to conditions: mRNA level, 48 h; actives raise or lower the signal. The essentials:
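Differentiated HepaRG cells in serum-free induction medium were dosed 48 h in duplicate, eight half-log concentrations from 100 uM in 0.5% DMSO. Transcript measured by TaqMan qRT-PCR, normalised to ACTB/GAPDH/POLR2A, fitted bidirectionally against DMSO.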

Read-out in assay [7]: flavin-containing dimethylaniline monooxygenases 3 (FMO3), FMO3 (gene 2328)
Kind of assay: LTEA_HepaRG_FMO3: Life Technologies and Expression Analysis (LTEA) Assay for flavin-containing dimethylaniline monooxygenases 3 (FMO3) using HepaRG (AID 2283453). As to conditions: mRNA level, 48 h; actives raise or lower the signal. The essentials:
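Eight-point concentration-response in serum-free HepaRG cultures (top 100 uM, 0.5% DMSO, 48 h). Read-out: FMO3 mRNA level normalized to three endogenous control genes, fitted bidirectionally versus vehicle.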

Read-out in assay [8]: Cytochrome P450 (CYP1A1), CYP1A1 (gene 1543)
Kind of assay: LTEA_HepaRG_CYP1A1: Life Technologies and Expression Analysis (LTEA) Assay for Cytochrome P450 (CYP1A1) using HepaRG (AID 2283454). As to conditions: mRNA level, 48 h; actives raise or lower the signal. The essentials: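 Differentiated human HepaRG cells, after 48 h plating, exposed in duplicate for 48 h in serum-free induction medium to 8 half-log concentrations up to 100 uM in 0.5% DMSO. CYP1A1 mRNA by qRT-PCR, normalized to ACTB/GAPDH/POLR2A; bidirectional fit versus DMSO.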

Read-out in assay [9]: CFLAR gene, CFLAR (gene 8837)
Kind of assay: LTEA_HepaRG_CFLAR: Life Technologies and Expression Analysis (LTEA) Assay for CFLAR gene using HepaRG (AID 2283455). As to conditions: mRNA level, 48 h; actives raise or lower the signal. The essentials: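 Gain- or loss-of-signal changes in CFLAR transcript were fitted bidirectionally relative to 0.5% DMSO. Cells (HepaRG, duplicate wells) were dosed for 48 h across eight half-log concentrations topping at 100 uM; quantitation by TaqMan qRT-PCR.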

Read-out in assay [10]: Forkhead box O1 (FOXO1), FOXO1 (gene 2308)
Kind of assay: LTEA_HepaRG_FOXO1: Life Technologies and Expression Analysis (LTEA) Assay for Forkhead box O1 (FOXO1) using HepaRG (AID 2283456). As to conditions: mRNA level, 48 h; actives raise or lower the signal. The essentials: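 Using one lot of HepaRG hepatic cells kept in 0.5% DMSO, the team applied test chemicals in duplicate, half-log dilutions from 100 uM, for 48 h. Expression, normalised to ACTB/GAPDH/POLR2A, was compared with vehicle in either direction.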

Read-out in assay [11]: growth arrest and DNA damage 45 (GADD45A), GADD45A (gene 1647)
Kind of assay: LTEA_HepaRG_GADD45A: Life Technologies and Expression Analysis (LTEA) Assay for growth arrest and DNA damage 45 (GADD45A) using HepaRG (AID 2283458). As to conditions: mRNA level, 48 h; actives raise or lower the signal. The essentials:
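HepaRG, 48 h exposure, 8 conc. (top 100 uM, half-log steps), 0.5% DMSO vehicle, duplicates. Read-out: qRT-PCR mRNA level, housekeeping-normalized (ACTB/GAPDH/POLR2A). Curves fit bidirectionally vs DMSO baseline.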

Read-out in assay [12]: Forkhead box O3 (FOXO3), FOXO3 (gene 2309)
Kind of assay: LTEA_HepaRG_FOXO3: Life Technologies and Expression Analysis (LTEA) Assay for Forkhead box O3 (FOXO3) using HepaRG (AID 2283459). As to conditions: mRNA level, 48 h; actives raise or lower the signal. The essentials: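 Gene-expression endpoint: FOXO3 transcript level by qRT-PCR in HepaRG cultures treated 48 h with chemicals up to 100 uM (half-log, 0.5% DMSO vehicle).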

Read-out in assay [13]: ABC Transporter (ABCB1), ABCB1 (gene 5243)
As to the kind of experiment: LTEA_HepaRG_ABCB1: Life Technologies and Expression Analysis (LTEA) Assay for ABC Transporter (ABCB1) using HepaRG (AID 2283460). As to conditions: mRNA level, 48 h; actives raise or lower the signal. The essentials: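 Human liver HepaRG line treated 48 h with up to 100 uM compound (eight half-log points, 0.5% DMSO); ABCB1 mRNA change fitted bidirectionally against DMSO controls.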

Read-out in assay [14]: growth arrest and DNA damage 45 (GADD45B), GADD45B (gene 4616)
Kind of assay: LTEA_HepaRG_GADD45B: Life Technologies and Expression Analysis (LTEA) Assay for growth arrest and DNA damage 45 (GADD45B) using HepaRG (AID 2283461). As to conditions: mRNA level, 48 h; actives raise or lower the signal. The essentials: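 Differentiated human HepaRG cells in serum-free induction medium exposed 48 h in duplicate to eight concentrations, top 100 uM, half-log steps, 0.5% DMSO. GADD45B mRNA by TaqMan qRT-PCR, normalized to ACTB, GAPDH, POLR2A; bidirectional fit versus DMSO.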

Read-out in assay [15]: ABC Transporter (ABCC3), ABCC3 (gene 8714)
As to the kind of experiment: LTEA_HepaRG_ABCC3: Life Technologies and Expression Analysis (LTEA) Assay for ABC Transporter (ABCC3) using HepaRG (AID 2283462). As to conditions: mRNA level, 48 h; actives raise or lower the signal. The essentials: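 Differentiated human HepaRG cells exposed 48 h in serum-free induction medium, 0.5% DMSO vehicle, 8-point half-log series to 100 uM in duplicate. ABCC3 mRNA by qRT-PCR, normalised to ACTB, GAPDH, POLR2A; bidirectional fit vs DMSO.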

Read-out in assay [16]: ABC Transporter (ABCB11), ABCB11 (gene 8647)
Kind of assay: LTEA_HepaRG_ABCB11: Life Technologies and Expression Analysis (LTEA) Assay for ABC Transporter (ABCB11) using HepaRG (AID 2283463). As to conditions: mRNA level, 48 h; actives raise or lower the signal. The essentials:
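Using HepaRG cultures held in 0.5% DMSO, chemicals were tested at half-log dilutions from 100 uM for 48 h. Induction or suppression of ABCB11 mRNA, normalized to ACTB, GAPDH and POLR2A, was fitted bidirectionally against vehicle.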

Read-out in assay [17]: ABC Transporter (ABCC2), ABCC2 (gene 1244)
As to the kind of experiment: LTEA_HepaRG_ABCC2: Life Technologies and Expression Analysis (LTEA) Assay for ABC Transporter (ABCC2) using HepaRG (AID 2283464). As to conditions: mRNA level, 48 h; actives raise or lower the signal. The essentials:
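Differentiated HepaRG cells in serum-free induction medium exposed 48 h to eight half-log concentrations up to 100 uM, 0.5% DMSO, in duplicate. ABCC2 mRNA measured by qRT-PCR (TaqMan, Fluidigm), normalized to ACTB, GAPDH and POLR2A. Fitted in both directions against DMSO.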

Read-out in assay [18]: Broad substrate specificity ATP-binding cassette transporter ABCG2 (Homo sapiens) (UniProt Q9UNQ0)
As to the kind of experiment: LTEA_HepaRG_ABCG2: Life Technologies and Expression Analysis (LTEA) Assay for ABC Transporter (ABCG2) using HepaRG (AID 2283465). As to conditions: mRNA level, 48 h; actives raise or lower the signal. The essentials: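 Gene expression of ABCG2 in HepaRG liver cells is quantified by qRT-PCR following 48 h exposure across an eight-point series topping at 100 uM. Values come from bidirectional fitting relative to DMSO vehicle.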

Chain of Broad substrate specificity ATP-binding cassette transporter ABCG2 (Homo sapiens) (Q9UNQ0 whole entry, looked up): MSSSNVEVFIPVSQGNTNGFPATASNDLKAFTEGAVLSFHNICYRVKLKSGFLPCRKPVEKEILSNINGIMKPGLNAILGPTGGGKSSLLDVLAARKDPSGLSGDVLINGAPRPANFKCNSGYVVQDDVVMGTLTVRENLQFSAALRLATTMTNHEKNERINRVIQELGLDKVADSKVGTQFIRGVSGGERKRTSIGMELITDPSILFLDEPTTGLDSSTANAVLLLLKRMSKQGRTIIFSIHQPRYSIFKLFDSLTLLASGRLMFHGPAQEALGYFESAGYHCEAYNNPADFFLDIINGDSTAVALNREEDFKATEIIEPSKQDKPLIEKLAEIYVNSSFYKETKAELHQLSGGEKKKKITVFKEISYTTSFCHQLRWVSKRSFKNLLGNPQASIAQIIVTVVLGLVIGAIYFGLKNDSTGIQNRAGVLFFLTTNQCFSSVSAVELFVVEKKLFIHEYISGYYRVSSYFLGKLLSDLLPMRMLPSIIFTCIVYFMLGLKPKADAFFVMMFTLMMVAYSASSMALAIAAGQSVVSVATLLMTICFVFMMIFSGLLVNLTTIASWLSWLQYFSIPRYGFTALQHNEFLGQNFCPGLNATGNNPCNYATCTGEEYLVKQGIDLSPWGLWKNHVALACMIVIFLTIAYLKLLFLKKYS

Broadly, the AC50 is the concentration at which the activity in the assay is half-maximal. As for `CN(C)c1ccc2nc3ccc(=[N+](C)C)cc-3sc2c1`, in [1], the AC50 is 0.617 µM (active).

As to `CCN1CN(CC)CN(CC)C1`, the compound was called inactive in assay [1].

Take `COc1ccc(C(=O)c2ccccc2)c(O)c1`: the call in assay [1] and in assay [2] was inactive.

For the compound `O=C(O)c1cc(O)c2ccccc2c1O`, the concentration at half-maximal activity (AC50) in assay [1] was 0.5 µM (active).

Take `CCOC(=O)C1=NN(c2ccc(Cl)cc2Cl)C(C)(C(=O)OCC)C1` (stereo not drawn): the outcome in [1] and in assay [2] was inactive.

Take `C=C[C@@]1(C)CC(=O)[C@]2(O)[C@@]3(C)[C@@H](O)CCC(C)(C)[C@@H]3[C@H](O)[C@H](OC(C)=O)[C@@]2(C)O1`: the outcome in [1] was inactive.

Consider `Cc1ccc([N+](=O)[O-])cc1N`, for which the results for the AC50 in assay [1] and in assay [8] were 30.2 µM (active) and 25 µM (active), respectively. The compound was classed as inactive in assay [3], in [4], in [5], in assay [6], in assay [7] and in [9]. The result in [10], in assay [11], in assay [12], in assay [13], in assay [14] and in [15] was inactive. For the same compound, the outcome in assay [16], in assay [17] and in assay [18] was inactive.

As for `CC(C)(C)NC(=O)[C@H]1CC[C@H]2[C@@H]3CC[C@H]4NC(=O)C=C[C@]4(C)[C@H]3CC[C@]12C`, the AC50 in assay [1] is 1.57 µM (active).

For `O=C(OCc1ccccc1)c1ccc(O)cc1`, the AC50 in [1] was 24.6 µM (active).

Take `CC(C)(c1ccccc1)c1ccc(Nc2ccc(C(C)(C)c3ccccc3)cc2)cc1`: in assay [1], the AC50 was 1.84 µM (active).
